In all, about 69,000 compounds went through this assay and about 8,600 (12%) showed an effect of 50% or more. The full list was thinned out, with strong results kept by preference.

This assay concerns Plasmodium berghei. In words: Screen against P. berghei liver stage (PbLuc), transformed with Luciferase, at 10uM. The assay is classed as functional, HepG2. To be noted: tested at 10 uM.
Take `CC(C)NC(=O)NCc1cc(-c2cccc(Cl)c2)nn1C`: the INHIBITION stood at 13%.

For `Cn1cnc2cc(C(=O)NS(=O)(=O)c3ccc(F)cc3)ccc21`, the INHIBITION turned out to be 28.4%.

`CC(C)c1cc(C2CCN(C(=O)Cn3nc4ccccc4n3)CC2)[nH]n1`: the INHIBITION is on record as 53.2%.

Take `CNC(=O)[C@@]12CCO[C@@H]1CCN(Cc1cccc(C)c1)C2`: the INHIBITION was 38.1%.

With `Cc1cnc(CC2COCCN(C(=O)c3cncs3)C2)cn1` (stereo not given), the INHIBITION was 21.5%.

`O=C(Nc1cccc(Cn2cccn2)c1)N1CCCC(N2CCCC2)C1` (stereo not given): the INHIBITION stood at 16.2%.

For the compound `COCC(=O)NCC1CCN(Cc2ccsc2)CC1`, the INHIBITION is -6.67%.

As for `COc1ccc(-c2nnc(C(C)N3CCC4(CC3)OCCO4)o2)cc1` (stereo not given), the INHIBITION came to 69.3%.

With `CC(O)CN(C)S(=O)(=O)c1ccc(C#N)cc1F` (stereo not given), the INHIBITION is reported as 64.6%.

For `CCOc1ccccc1C(CC(=O)Nc1ccncc1)NC(C)=O` (stereo not given), the INHIBITION is 26.9%.

For `CC(=O)N1CCCC1c1cccc(Cc2ccccc2Cl)n1` (stereo not given), the INHIBITION turned out to be 38.2%.

Turning to `CCC(CO)N(C/C(C)=C/c1ccco1)Cc1ccsc1` (stereo not given), the INHIBITION is on record as 42.3%.

For the compound `CN(C)CCN1CCOCC2(C1)CN(Cc1ccsc1)CCO2` (stereo not given), the INHIBITION worked out at 25.6%.

On to `CC(=O)NCC(=O)Nc1cc(C)n(-c2ccc(Cl)cc2Cl)n1`, for which the INHIBITION is listed as 50%.

Consider `CCS(=O)(=O)NC[C@]12COC[C@H]1CN(Cc1cccnc1)C2`, for which the INHIBITION came to 24.9%.

For the compound `CCCn1c(C)c(CC(=O)N(C)CCO)c2c1CC(C)(C)CC2=O`, the INHIBITION was 48.1%.

Consider `Cc1ccc(CN2CCC3(CCN(c4cnn(C)c4)C3=O)C2)s1` (stereo not given), for which the INHIBITION was found to be 1.94%.

Take `Cc1noc(C)c1CN1CCO[C@H]2CN(Cc3cccnc3)C[C@H]21`: the INHIBITION is listed as 14.6%.

As for `O=C(NCc1ccccc1Cn1cncn1)C1CC1`, the INHIBITION is recorded as 49.8%.

Turning to `CCc1n[nH]c(=O)c(C(=O)N2CCSC(C)(C)C2)c1CC`, the INHIBITION is listed as 18.7%.

For `CC(C)COC(=O)N1CCCN(C(C)c2nnc(CC(C)C)o2)CC1` (stereo not given), the INHIBITION is on record as 4.22%.

Regarding `Fc1ccc(CNC2CCN(CCc3ccncc3)CC2)cc1F`, the INHIBITION is 21.5%.

Turning to `COCC(=O)N1CCOC2(CCCN(c3cnccn3)C2)C1` (stereo not given), the INHIBITION is 52.3%.

Turning to `Cc1ccc2c(c1)CN(C(=O)C1CCCCC1)C(CN(C)C)CO2` (stereo not given), the INHIBITION was found to be 60.3%.

With `Cc1ccccc1N(CC(=O)NCCc1nnc2n1CCC2)S(C)(=O)=O`, the INHIBITION came out at -9.51%.

Regarding `O=C(NCc1cc2ccccc2s1)c1cc(CN2CCCC(O)C2)on1` (stereo not given), the INHIBITION is on record as 50.8%.

As to `CC(C)C(=O)N1CCN(C(=O)c2cscn2)[C@H]2CS(=O)(=O)C[C@H]21`, the INHIBITION stood at 26.8%.

As for `CC(=O)N1CCCN(C(=O)c2oc(Br)cc2C)CC1`, the INHIBITION was 58.5%.

`Cc1ccc(Cn2nc(C)c3c(C(=O)O)c(Cl)c(C)nc32)cc1`: the INHIBITION was 3.52%.

`CCc1ccc(S(=O)(=O)N2CCCC3(CCCN3S(C)(=O)=O)C2)cc1` (stereo not given): the INHIBITION is reported as -12.2%.

With `Cc1nn(C)c2nc(C(C)C)cc(C(=O)Nc3n[nH]c(C4CC4)n3)c12`, the INHIBITION is 45.3%.

`O=C(c1cc(F)cc(Cl)c1)N1C[C@H]2CC[C@@H](C1)N(Cc1ccccc1)C2`: the INHIBITION is -31.3%.

Take `Cc1csc(CN2CC[C@H]3C[C@H](c4nnc(C)[nH]4)O[C@@H]3C2)n1`: the INHIBITION was 23.5%.

Take `CN(C)S(=O)(=O)N1CC[C@]2(O)CCN(c3cc(C#N)ccn3)C[C@@H]2C1`: the INHIBITION is 36.5%.

As for `COc1cnc(N2CCN(C)CC2)nc1-c1ccnn1C`, the INHIBITION came out at 20.8%.

For the compound `CCc1cnc(CCNS(C)(=O)=O)s1`, the INHIBITION came out at 48.3%.

As for `c1csc(CN2CCc3ncnc(C4CCOC4)c3CC2)c1` (stereo not given), the INHIBITION is listed as 33%.

Take `CCn1ccnc1CN1CCN(c2ncnc3ccccc23)CC1`: the INHIBITION worked out at -66.4%.

Regarding `COCCNC(=O)[C@H]1C[C@H]2OCC[C@H]2N(Cc2ccoc2)C1`, the INHIBITION was 31.1%.

In the case of `NC(=O)CSc1ccccc1NC(=O)C1CCCCC1`, the INHIBITION is listed as 21.1%.

On to `c1nc2c(c(-c3ccsc3)n1)CCN(Cc1ccoc1)CC2`, for which the INHIBITION is 20.1%.

With `Cc1cccc(CC2COCCN(Cc3nccn3C)C2)n1` (stereo not given), the INHIBITION stood at 26.3%.

`Cc1ccc(CN2C[C@H](C(=O)N3CCCCO3)[C@@H]3CCO[C@@H]3C2)o1`: the INHIBITION is -12.1%.

As for `CN(CC(=O)N1CCN(c2ccccn2)CC1)c1ccc(Cl)cn1`, the INHIBITION is recorded as -36.6%.

For `c1cnc(N2CC[C@@H]3CN(Cc4ccncc4)CCO[C@@H]3C2)nc1`, the INHIBITION was -33%.

On to `CCCN1CCC(Cc2noc(-c3[nH]cnc3C)n2)CC1`, for which the INHIBITION came out at -1.85%.

With `Cc1nn(C)c(C)c1C(=O)N1CCN(c2ccncc2Cl)CC1`, the INHIBITION came out at 43.9%.

Consider `O=C(CCn1ccnc1)N1CCCC(n2cncn2)C1` (stereo not given), for which the INHIBITION is 49%.

With `CC(NC1(CNC(=O)NC2CC2)CCOCC1)c1ccccc1` (stereo not given), the INHIBITION is given as 43.1%.

Turning to `O=C1C(NS(=O)(=O)c2ccc(F)c(F)c2)CCN1Cc1ccccc1` (stereo not given), the INHIBITION came to 21.5%.

Turning to `CC(C)Cc1nc(NC(=O)c2cc(-c3cccnc3)n[nH]2)n[nH]1`, the INHIBITION was determined as 40.1%.

For the compound `COc1cccc(Cc2nnc(SCCS(C)(=O)=O)o2)c1`, the INHIBITION is recorded as 49.1%.

Take `COCCn1ccc(NCc2cc3cc(F)ccc3o2)n1`: the INHIBITION was 5.58%.

For the compound `CN(C)CCN(CC1CCCO1)C(=O)Cc1cn2ccccc2n1` (stereo not given), the INHIBITION is on record as 28.7%.

For the compound `CCC(C)CS(=O)(=O)NC(=O)C1CCC1` (stereo not given), the INHIBITION amounted to 62.3%.

On to `CC(C)c1cc(C(=O)N2CCc3ccccc3C2C(=O)O)n(C)n1` (stereo not given), for which the INHIBITION worked out at 66.3%.

As to `Cc1cc(C)c(CCNC(=O)CN2CCCN(C(N)=O)CC2)c(C)c1`, the INHIBITION was determined as 66.6%.

For the compound `Oc1nc(-c2cnccn2)nc2c1CCN(Cc1ccccn1)C2`, the INHIBITION is listed as 2.71%.

On to `Cc1cc(C)cc(NC(=O)Nc2c(O)c3ccccc3oc2=O)c1`, for which the INHIBITION was determined as 59.8%.

Regarding `CC(C)N1CCC2(CC1)CC(CC(N)=O)c1ccc(F)cc12` (stereo not given), the INHIBITION is 58.7%.

Regarding `Cc1nc(C)n(C2CCCN(C(=O)c3ncoc3C(C)C)C2)n1` (stereo not given), the INHIBITION worked out at 38.5%.

Turning to `CNC(=O)NC(=O)CN1CCCC(Cc2ccccc2OC)C1` (stereo not given), the INHIBITION came to -43.6%.

Consider `CN(Cc1cc2cc(F)ccc2[nH]1)C(=O)C1CC(=O)N(C2CCCC2)C1` (stereo not given), for which the INHIBITION was 26.5%.

On to `CNC(=O)[C@@H]1C[C@@H](NC(=O)CSc2ccccc2)CN1C1CCOCC1`, for which the INHIBITION is on record as 54.6%.

In the case of `COCc1nc2cc(NCc3ccncc3)ccc2o1`, the INHIBITION is 18.5%.
